Our source for the growth values is PubChem BioAssay (NCI).

Among the test systems are T-47D breast; BT-549 breast; MDA-MB-435 melanoma; SW-620 colon; MCF7 breast; HCT-116 colon; HCC-2998 colon; KM12 colon.
What all share (assay): NCI-60 one-dose screen, 48 h (100 = growth as untreated, 0 = no growth, -100 = all killed)
Holding throughout (conditions): 10 µM unless noted

The panel holds about 83,000 compounds, 20% with a hit somewhere; the sample as a whole holds those more often.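 Each cell line was grown in a 96-well plate and treated with one concentration of compound for 48 hours. Values below 10 were considered active.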 Unmarked numbers belong to inactive results. The source made the active and inactive calls.

For `COc1cc(Nc2ccnc3ccc(Br)cc23)cc(OC)c1OC`, the growth was 40.9% in the assay on T-47D breast; 53.7% with BT-549 breast; -41.5% (active) in the assay on MDA-MB-435 melanoma; 19.4% in the assay on SW-620 colon; 15.5% in the assay on MCF7 breast; 21.7% in the assay on HCT-116 colon. Moreover, the values for the growth in the assay on HCC-2998 colon and in the assay on KM12 colon were 71.4% and 21%, respectively.
For `OC(c1cc2cc(Cl)ccc2c2cc(C(F)(F)F)ccc12)C1CCCCN1` (stereo not drawn), the growth in the assay with T-47D breast is -82.1% (active); in the assay with BT-549 breast, 54.7%; in the assay with MDA-MB-435 melanoma, -66.1% (active); in the assay with SW-620 colon it was -78.3% (active); in the assay with MCF7 breast, -86.3% (active); with HCT-116 colon it was -85.8% (active). Further, the results for the growth in the assay on HCC-2998 colon and in the assay on KM12 colon were -86.9% (active) and -90.9% (active), respectively.
For `CSC(=S)N/N=C(\C)c1ccccn1`, the growth in the assay on T-47D breast is 21.8%; in the assay on BT-549 breast, 28.8%; in the assay on MDA-MB-435 melanoma it was 35.8%; in the assay on SW-620 colon it was 29.5%; with MCF7 breast, 7.66% (active); in the assay with HCT-116 colon, 9.68% (active). The growth was 28% in the assay with HCC-2998 colon and 19.9% in the assay with KM12 colon.
Regarding `CN(C)c1ccc(C(c2ccccc2)c2ccc(N(C)C)cc2)cc1`, the growth in the assay on T-47D breast was 86.7%; in the assay on BT-549 breast, 101%; in the assay on MDA-MB-435 melanoma, 97%; in the assay on SW-620 colon it was 93.4%; in the assay with MCF7 breast it was 90.3%; in the assay on HCT-116 colon, 80.6%. The growth with HCC-2998 colon is 95.7%; in the assay on KM12 colon, 91.5%.
Consider `Nc1nonc1-c1nc2ccccc2n1Cc1ccc(F)cc1`, for which the growth with T-47D breast is 61.3%; in the assay with BT-549 breast it was 58%; in the assay with MDA-MB-435 melanoma, -39.6% (active); in the assay on SW-620 colon, 24.7%; in the assay with MCF7 breast, 28.4%; in the assay on HCT-116 colon it was 30.4%. Also, the growth is 58.8% with HCC-2998 colon and 30.5% with KM12 colon.
Consider `Nc1nc(N)c2cc(Sc3ccc(Cl)cc3)ccc2n1`, for which the growth was 56.4% with T-47D breast; 54.7% with BT-549 breast; 28.6% with MDA-MB-435 melanoma; 25.8% with SW-620 colon; 19.7% with MCF7 breast; 16.2% in the assay with HCT-116 colon. The growth with HCC-2998 colon was 6.07% (active); in the assay with KM12 colon, 20.5%.
Turning to `CC(=O)c1ccc(Nc2nc(Cl)nc(Oc3c(Cl)cccc3Cl)n2)cc1`, the growth with T-47D breast was 79.8%; in the assay on BT-549 breast, 84.7%; in the assay on MDA-MB-435 melanoma, 89.9%; in the assay on SW-620 colon, 88.6%; with MCF7 breast it was 74.9%; with HCT-116 colon it was 84.9%. Moreover, the growth in the assay with HCC-2998 colon was 106%; in the assay with KM12 colon, 98%.
Regarding `Fc1ccc(-c2nnc(N3CCOCC3)c3ccccc23)cc1`, the growth was 102% in the assay on T-47D breast; 81.4% in the assay on BT-549 breast; 86.6% with MDA-MB-435 melanoma; 100% in the assay with SW-620 colon; 155% with MCF7 breast; 87.9% with HCT-116 colon. Further, the growth with HCC-2998 colon is 110%; in the assay on KM12 colon it was 109%.
In the case of `Cn1c(=O)c2c3c(oc2c2ccccc21)C(=O)c1ccccc1C3=O`, the growth is 9.7% (active) with T-47D breast; 77.4% in the assay with BT-549 breast; 104% in the assay on MDA-MB-435 melanoma; 86.2% in the assay with SW-620 colon; 68.4% with MCF7 breast; 71.7% in the assay on HCT-116 colon. For the same compound, the growth with HCC-2998 colon was 102%; in the assay on KM12 colon, 91.5%.
`CC[C@H](Nc1nc(N)nc(N)c1Cl)c1nc2cccc(NCc3ccc(C(=O)NO)cc3)c2c(=O)n1-c1ccccc1`: the growth in the assay on T-47D breast is 6.8% (active); in the assay with BT-549 breast it was 37.4%; in the assay with MDA-MB-435 melanoma, -51.2% (active); in the assay on SW-620 colon it was 19.9%; with MCF7 breast it was 13%; in the assay on HCT-116 colon it was -63.6% (active). The growth in the assay with HCC-2998 colon is -14.4% (active); in the assay on KM12 colon, -38.3% (active).
With `COc1ccc(NC(=O)C2c3ccccc3C(=O)N(CC(C)C)C2c2cccs2)cc1` (stereo not drawn), the growth in the assay on T-47D breast is 102%; in the assay on BT-549 breast, 98.9%; in the assay on MDA-MB-435 melanoma, 103%; in the assay on SW-620 colon it was 92%; in the assay on MCF7 breast it was 82.3%; with HCT-116 colon it was 93.3%. Further, the growth with HCC-2998 colon was 93.3%; in the assay on KM12 colon it was 97.5%.
`COc1ccc(/C=C2\N=C(c3cccnc3)N(c3ccccc3)NC2=O)cc1`: the growth with T-47D breast was 90.2%; with BT-549 breast it was 94.3%; in the assay on MDA-MB-435 melanoma, 97.3%; with SW-620 colon, 92.3%; in the assay with MCF7 breast it was 91.5%; in the assay on HCT-116 colon, 97.1%. The figures for the growth with HCC-2998 colon and in the assay on KM12 colon were 99.7% and 95.3%, respectively.
On to `O=[N+]([O-])c1cccc([I+]c2ccccc2)c1`, for which the growth with T-47D breast is 50.1%; in the assay on BT-549 breast it was 63.3%; with MDA-MB-435 melanoma, 72.7%; in the assay on SW-620 colon, 40%; with MCF7 breast it was 37.6%; in the assay with HCT-116 colon it was 47.7%. The growth was 67.2% in the assay on HCC-2998 colon and 60.5% with KM12 colon.
As to `COc1cc2c(cc1OC)C(=O)C(Br)CC2` (stereo not drawn), the growth in the assay with T-47D breast was 36.3%; with BT-549 breast it was 16.1%; in the assay on MDA-MB-435 melanoma, 20.2%; in the assay with SW-620 colon it was 25.1%; with MCF7 breast, 40.9%; in the assay on HCT-116 colon, 7.03% (active). Further, the growth was 90.6% in the assay with HCC-2998 colon and 88.9% in the assay on KM12 colon.
Take `CCN1CCN(Cc2ccc(NC(=O)c3nc4ccc5[nH]ncc5c4c4c3CCCC4)cc2C(F)(F)F)CC1`: the growth is -69.3% (active) in the assay on T-47D breast; 79.6% in the assay on BT-549 breast; -87.9% (active) with MDA-MB-435 melanoma; -58.3% (active) in the assay on SW-620 colon; -71.4% (active) in the assay on MCF7 breast; -77.9% (active) in the assay with HCT-116 colon. In addition, the growth was -58.1% (active) with HCC-2998 colon and 4.08% (active) with KM12 colon.
With `Cc1cc(O)c(C2=NN(c3ccc(S(N)(=O)=O)cc3)C(c3ccc(Cl)cc3)C2)c(C)c1Cl` (stereo not drawn), the growth was 46.9% with T-47D breast; 112% with BT-549 breast; 38.6% in the assay on MDA-MB-435 melanoma; 48.5% with SW-620 colon; 13% with MCF7 breast; 55.1% in the assay on HCT-116 colon. Further, the growth with HCC-2998 colon is 66.5%; in the assay with KM12 colon it was 29.1%.
